{"source": "the supplement of paper PMC7724964", "binders": {"B1": {"name": "unnamed (peptide)", "chain": "TWWHLAGPRSHLTTSY"}, "B2": {"name": "unnamed (peptide)", "chain": "QDEDVWWAWMMGLGME"}, "B3": {"name": "unnamed (peptide)", "chain": "AVFSQLWEAMPAVDWT"}, "B4": {"name": "unnamed (peptide)", "chain": "VWYHWQPPDSPINVIE"}, "B5": {"name": "unnamed (peptide)", "chain": "ESLWIIPSNAYWEQVM"}, "B6": {"name": "unnamed (peptide)", "chain": "YFEMLEDDGVWTAPNW"}, "B7": {"name": "unnamed (peptide)", "chain": "DQPPPSYSVLTPDVAL"}, "B8": {"name": "unnamed (peptide)", "chain": "DREQSGWFILRAPVYQ"}, "B9": {"name": "unnamed (peptide)", "chain": "QPLPPPPPPSSIPAPA"}, "B10": {"name": "unnamed (peptide)", "chain": "KDFSMWWVELKEVEVS"}, "B11": {"name": "unnamed (peptide)", "chain": "WYMESLWQPDMMLPKF"}, "B12": {"name": "unnamed (peptide)", "chain": "TMMPIWSEGQWWWGHI"}, "B13": {"name": "unnamed (peptide)", "chain": "SWLRFKAEPPQHIAQL"}, "B14": {"name": "unnamed (peptide)", "chain": "DPMSDLFMHNPFVQEP"}}, "assay_in_all_cases": "phage ELISA signal ratio (GST-PRM binding over GST background); higher = stronger binding of peptide-phage to the PRM", "key": {"[1]": {"molecular_target": "MAD2L1 2-205 HORMA (domain begin residue: 2, domain end residue: 205), Q13257", "sequence (Q13257 whole entry, the tested form may be a part)": "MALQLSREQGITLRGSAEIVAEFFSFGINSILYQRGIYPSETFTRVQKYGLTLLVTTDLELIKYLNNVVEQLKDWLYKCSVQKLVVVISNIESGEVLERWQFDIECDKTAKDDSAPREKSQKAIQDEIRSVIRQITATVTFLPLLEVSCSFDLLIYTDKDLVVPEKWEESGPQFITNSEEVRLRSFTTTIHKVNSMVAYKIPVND", "summary_of_the_method": "(§1)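 Five rounds of selection were carried out against human peptide recognition domains fused to the C-terminus of glutathione S-transferase (GST) and expressed in 96-well plates. The M13 phage library presented randomized hexadecapeptides, cysteine-free and glycine-flanked, on the gene-8 major coat protein. For each value, the phage ELISA signal on the GST-domain fusion was divided by the signal on GST alone.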"}, "[2]": {"molecular_target": "T1, NR1H3 204-447 Hormone_recep (domain begin residue: 204, domain end residue: 447), Q13133", "T1 chain": "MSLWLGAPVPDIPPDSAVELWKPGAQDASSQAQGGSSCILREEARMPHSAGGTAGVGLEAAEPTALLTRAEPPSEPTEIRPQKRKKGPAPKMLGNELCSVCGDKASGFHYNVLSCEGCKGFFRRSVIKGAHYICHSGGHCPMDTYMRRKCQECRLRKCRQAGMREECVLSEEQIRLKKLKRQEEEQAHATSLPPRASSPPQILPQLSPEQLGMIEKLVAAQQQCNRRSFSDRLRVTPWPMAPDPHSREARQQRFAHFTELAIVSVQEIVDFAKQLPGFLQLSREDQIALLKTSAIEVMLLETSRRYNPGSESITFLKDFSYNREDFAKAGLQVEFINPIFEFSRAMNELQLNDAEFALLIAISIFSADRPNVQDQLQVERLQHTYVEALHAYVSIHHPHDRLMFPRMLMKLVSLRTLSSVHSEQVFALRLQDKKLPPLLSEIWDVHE", "summary_of_the_method": "as §1"}, "[3]": {"molecular_target": "T2, MDM4 26-106 SWIB (domain begin residue: 26, domain end residue: 106), O15151", "T2 chain": "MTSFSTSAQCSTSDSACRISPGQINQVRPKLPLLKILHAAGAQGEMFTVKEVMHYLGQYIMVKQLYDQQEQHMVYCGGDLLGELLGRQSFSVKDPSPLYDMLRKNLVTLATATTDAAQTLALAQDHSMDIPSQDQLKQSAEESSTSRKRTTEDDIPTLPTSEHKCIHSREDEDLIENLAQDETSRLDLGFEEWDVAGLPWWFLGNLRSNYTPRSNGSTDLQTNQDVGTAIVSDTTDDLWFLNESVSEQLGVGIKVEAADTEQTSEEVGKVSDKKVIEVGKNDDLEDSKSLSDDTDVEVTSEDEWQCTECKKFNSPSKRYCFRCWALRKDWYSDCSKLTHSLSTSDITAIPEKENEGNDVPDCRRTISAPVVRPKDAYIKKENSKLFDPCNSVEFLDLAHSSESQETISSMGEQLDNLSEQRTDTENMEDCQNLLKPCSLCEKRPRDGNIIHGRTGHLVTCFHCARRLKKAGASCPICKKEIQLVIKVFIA", "summary_of_the_method": "as §1"}, "[4]": {"molecular_target": "T3, NR1H2 203-460 Hormone_recep (domain begin residue: 203, domain end residue: 460), P55055", "T3 chain": "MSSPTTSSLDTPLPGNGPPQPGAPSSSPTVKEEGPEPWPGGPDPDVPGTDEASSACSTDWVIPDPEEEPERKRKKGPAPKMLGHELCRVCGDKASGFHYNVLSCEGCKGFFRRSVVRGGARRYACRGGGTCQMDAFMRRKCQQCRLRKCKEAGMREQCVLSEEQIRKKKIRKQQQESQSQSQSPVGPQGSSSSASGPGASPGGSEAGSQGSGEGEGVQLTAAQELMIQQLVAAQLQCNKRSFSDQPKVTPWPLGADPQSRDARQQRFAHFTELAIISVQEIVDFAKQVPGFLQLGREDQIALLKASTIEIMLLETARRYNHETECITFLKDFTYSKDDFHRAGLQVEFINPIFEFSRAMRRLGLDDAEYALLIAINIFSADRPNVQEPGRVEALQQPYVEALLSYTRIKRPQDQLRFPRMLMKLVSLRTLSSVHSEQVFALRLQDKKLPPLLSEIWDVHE", "summary_of_the_method": "as §1"}, "[5]": {"molecular_target": "T4, NFKBIA 70-282 EF-hand_6 (domain begin residue: 70, domain end residue: 282), P25963", "T4 chain": "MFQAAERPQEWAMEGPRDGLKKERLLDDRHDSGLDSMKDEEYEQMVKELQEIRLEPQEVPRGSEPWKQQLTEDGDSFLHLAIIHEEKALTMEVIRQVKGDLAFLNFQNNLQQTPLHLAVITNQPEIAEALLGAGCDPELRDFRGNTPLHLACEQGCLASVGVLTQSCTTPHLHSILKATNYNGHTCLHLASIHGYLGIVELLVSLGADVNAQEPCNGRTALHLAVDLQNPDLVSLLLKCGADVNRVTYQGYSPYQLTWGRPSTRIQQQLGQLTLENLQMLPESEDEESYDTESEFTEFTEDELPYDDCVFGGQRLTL", "summary_of_the_method": "as §1"}, "[6]": {"molecular_target": "MSH6 89-203 PWWP (domain begin residue: 89, domain end residue: 203), P52701", "sequence (P52701 whole entry)": "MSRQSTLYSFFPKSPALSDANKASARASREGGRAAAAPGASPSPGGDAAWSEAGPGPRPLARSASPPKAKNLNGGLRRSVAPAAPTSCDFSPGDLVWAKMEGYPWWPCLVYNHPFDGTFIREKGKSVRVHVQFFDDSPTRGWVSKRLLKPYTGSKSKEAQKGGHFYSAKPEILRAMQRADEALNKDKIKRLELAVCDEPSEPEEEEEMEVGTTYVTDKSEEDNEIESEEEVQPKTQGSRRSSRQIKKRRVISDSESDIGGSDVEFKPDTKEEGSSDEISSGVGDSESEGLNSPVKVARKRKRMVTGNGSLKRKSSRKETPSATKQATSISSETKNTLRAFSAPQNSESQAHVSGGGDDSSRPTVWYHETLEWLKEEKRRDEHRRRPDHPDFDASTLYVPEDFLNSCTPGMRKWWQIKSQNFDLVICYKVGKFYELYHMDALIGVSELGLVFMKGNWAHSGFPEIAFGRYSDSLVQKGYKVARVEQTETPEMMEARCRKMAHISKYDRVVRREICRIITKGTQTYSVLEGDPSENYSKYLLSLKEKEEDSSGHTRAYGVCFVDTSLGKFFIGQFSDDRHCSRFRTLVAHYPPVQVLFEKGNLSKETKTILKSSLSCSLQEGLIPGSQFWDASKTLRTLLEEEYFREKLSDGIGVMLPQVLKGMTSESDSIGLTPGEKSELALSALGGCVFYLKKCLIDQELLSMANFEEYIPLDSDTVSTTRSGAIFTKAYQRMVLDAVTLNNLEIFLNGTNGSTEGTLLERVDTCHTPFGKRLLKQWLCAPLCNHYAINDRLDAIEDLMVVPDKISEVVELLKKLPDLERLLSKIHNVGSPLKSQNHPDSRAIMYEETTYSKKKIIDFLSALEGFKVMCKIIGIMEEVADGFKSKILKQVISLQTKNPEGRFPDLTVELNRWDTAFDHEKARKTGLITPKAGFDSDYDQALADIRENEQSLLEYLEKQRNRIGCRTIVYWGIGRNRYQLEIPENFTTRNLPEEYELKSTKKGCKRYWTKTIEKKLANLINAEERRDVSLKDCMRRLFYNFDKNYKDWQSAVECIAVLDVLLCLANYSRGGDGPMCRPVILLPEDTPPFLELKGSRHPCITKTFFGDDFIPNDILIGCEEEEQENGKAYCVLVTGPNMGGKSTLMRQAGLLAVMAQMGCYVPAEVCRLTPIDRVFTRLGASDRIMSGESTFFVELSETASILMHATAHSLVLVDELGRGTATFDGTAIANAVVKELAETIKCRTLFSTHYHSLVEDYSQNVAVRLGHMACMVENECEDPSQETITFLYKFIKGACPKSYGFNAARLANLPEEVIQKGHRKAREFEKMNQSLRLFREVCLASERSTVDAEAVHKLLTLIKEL", "summary_of_the_method": "as §1"}, "[7]": {"molecular_target": "T5, MYL6 4-151 EF-hand_6 (domain begin residue: 4, domain end residue: 151), P60660", "T5 chain": "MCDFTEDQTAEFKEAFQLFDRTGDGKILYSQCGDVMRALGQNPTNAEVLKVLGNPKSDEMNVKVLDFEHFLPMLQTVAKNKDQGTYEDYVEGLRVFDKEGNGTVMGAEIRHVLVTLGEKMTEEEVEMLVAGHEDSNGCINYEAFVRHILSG", "summary_of_the_method": "as §1"}, "[8]": {"molecular_target": "T6, ZGPAT 120-268 zf-CCCH+TUDOR (domain begin residue: 120, domain end residue: 268), Q8N5A5", "T6 chain": "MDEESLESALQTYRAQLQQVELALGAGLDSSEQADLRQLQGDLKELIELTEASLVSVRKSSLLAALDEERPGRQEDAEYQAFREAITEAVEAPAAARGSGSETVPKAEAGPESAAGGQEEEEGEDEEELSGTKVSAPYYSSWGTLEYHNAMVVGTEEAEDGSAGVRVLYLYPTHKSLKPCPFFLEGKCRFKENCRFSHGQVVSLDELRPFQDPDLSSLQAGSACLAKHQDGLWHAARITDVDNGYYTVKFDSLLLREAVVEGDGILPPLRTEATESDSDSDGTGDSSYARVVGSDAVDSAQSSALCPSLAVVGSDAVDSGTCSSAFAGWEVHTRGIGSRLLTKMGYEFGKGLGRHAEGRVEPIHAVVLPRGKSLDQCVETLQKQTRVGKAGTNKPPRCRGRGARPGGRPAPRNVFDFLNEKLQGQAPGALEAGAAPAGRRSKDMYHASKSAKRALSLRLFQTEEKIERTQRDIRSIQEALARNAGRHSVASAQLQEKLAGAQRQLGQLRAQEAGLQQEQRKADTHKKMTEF", "summary_of_the_method": "as §1"}}}
{"binder": "B1", "values": [{"measurement": "phage ELISA signal ratio", "setting": "[1]", "value": 12.8}]}
{"binder": "B2", "values": [{"measurement": "phage ELISA signal ratio", "setting": "[2]", "value": 8.99}]}
{"binder": "B3", "values": [{"measurement": "phage ELISA signal ratio", "setting": "[3]", "value": 14.9}]}
{"binder": "B4", "values": [{"measurement": "phage ELISA signal ratio", "setting": "[1]", "value": 11.6}]}
{"binder": "B5", "values": [{"measurement": "phage ELISA signal ratio", "setting": "[4]", "value": 17.3}]}
{"binder": "B6", "values": [{"measurement": "phage ELISA signal ratio", "setting": "[5]", "value": 4.27}]}
{"binder": "B7", "values": [{"measurement": "phage ELISA signal ratio", "setting": "[5]", "value": 13.8}]}
{"binder": "B8", "values": [{"measurement": "phage ELISA signal ratio", "setting": "[1]", "value": 18.9}]}
{"binder": "B9", "values": [{"measurement": "phage ELISA signal ratio", "setting": "[5]", "value": 5.2}]}
{"binder": "B10", "values": [{"measurement": "phage ELISA signal ratio", "setting": "[3]", "value": 17.4}]}
{"binder": "B11", "values": [{"measurement": "phage ELISA signal ratio", "setting": "[6]", "value": 2.63}]}
{"binder": "B12", "values": [{"measurement": "phage ELISA signal ratio", "setting": "[7]", "value": 3.17}]}
{"binder": "B13", "values": [{"measurement": "phage ELISA signal ratio", "setting": "[1]", "value": 9}]}
{"binder": "B14", "values": [{"measurement": "phage ELISA signal ratio", "setting": "[6]", "value": 7.54}, {"measurement": "phage ELISA signal ratio", "setting": "[8]", "value": 8.79}]}
